Bioassay records: PubChem BioAssay, several laboratories
CSC inhib = cancer stem cell inhibition | cancer stem cell-like cells viability, luminescence | inhibition, % at 7.5 µM | actives 1.1% (n = 300,000); in the data active = inhibition above about 75%; inconclusive = no clear call, values can overlap the other calls; tested in HMLE shEcad cells
Gli-Sufu antag = Gli-Sufu pathway antagonism | inhibition, % at 5 µM | actives 0.74% (n = 340,000) | Sufu-KO-LIGHT fibroblasts, Gli luciferase reporter luminescence;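 active = inhibition above about 55%, limit read from the data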
Mdm2-MdmX inh = inhibitors of human Mdm2/MdmX interaction | O15151+Q00987 | SaOS-2 split-luciferase Mdm2/MdmX complementation, luminescence | inhibition, % at 8 µM | actives 3% (n = 330,000);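 active = inhibition of at least 50% at 8 µM in the primary screen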
Target sequence (O15151 whole entry, looked up): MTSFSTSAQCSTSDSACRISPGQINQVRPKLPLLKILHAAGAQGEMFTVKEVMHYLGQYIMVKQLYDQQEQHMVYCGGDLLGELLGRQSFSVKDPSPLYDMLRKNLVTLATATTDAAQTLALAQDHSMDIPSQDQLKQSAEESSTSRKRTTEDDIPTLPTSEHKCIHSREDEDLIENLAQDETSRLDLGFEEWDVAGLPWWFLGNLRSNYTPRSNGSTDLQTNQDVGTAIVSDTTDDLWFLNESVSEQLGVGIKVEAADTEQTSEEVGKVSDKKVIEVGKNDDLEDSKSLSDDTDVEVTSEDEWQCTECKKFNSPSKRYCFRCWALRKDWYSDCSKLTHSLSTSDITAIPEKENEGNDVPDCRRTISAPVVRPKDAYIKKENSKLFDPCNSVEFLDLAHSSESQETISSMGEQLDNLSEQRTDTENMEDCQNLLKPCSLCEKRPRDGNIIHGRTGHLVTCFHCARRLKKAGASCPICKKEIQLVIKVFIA
Target sequence (Q00987 whole entry, looked up): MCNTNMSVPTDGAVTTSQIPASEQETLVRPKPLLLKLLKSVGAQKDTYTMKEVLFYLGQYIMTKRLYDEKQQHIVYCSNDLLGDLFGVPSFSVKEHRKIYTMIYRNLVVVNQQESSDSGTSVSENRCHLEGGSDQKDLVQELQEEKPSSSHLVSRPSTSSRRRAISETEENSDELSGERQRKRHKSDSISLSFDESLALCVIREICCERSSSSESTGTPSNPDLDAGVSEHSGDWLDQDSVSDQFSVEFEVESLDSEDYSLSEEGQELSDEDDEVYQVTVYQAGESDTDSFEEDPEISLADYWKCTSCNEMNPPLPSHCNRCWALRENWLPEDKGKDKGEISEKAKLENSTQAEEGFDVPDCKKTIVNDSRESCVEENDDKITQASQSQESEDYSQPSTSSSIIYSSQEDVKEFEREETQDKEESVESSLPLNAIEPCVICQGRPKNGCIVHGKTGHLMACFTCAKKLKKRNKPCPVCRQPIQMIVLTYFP
697 NFkB inh = inhibitors of the PMA/ionomycin-induced NF-kB reporter in 697 B cells; 697 B-cell NF-kB luciferase reporter, 16 h; inhibition, % at 4 µM; actives 0.33% (n = 330,000); in the data active = inhibition above about 35%
Jurkat NFkB inh = inhibitors of the PMA/ionomycin-induced NF-kB reporter in Jurkat cells | PMA/ionomycin-induced NF-kB luciferase reporter, luminescence | inhibition, % at 4 µM | actives 0.53% (n = 330,000) | AID 435003; in the data active = inhibition above about 50%
aSyn 5UTR inh = 5' untranslated region of α-synuclein, MLPCN primary screen. AID 1813. inhibition, % (tested at 7.5 µM). alpha-synuclein 5'UTR reporter, inhibitor activity. actives 0.82% (n = 300,000); in the data active = inhibition above about 60%; inconclusive = no clear call, values can overlap the other calls;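 also: H4 neuroglioblastoma cells stably carrying SNCA 5'UTR luciferase fusion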
A number is an active result; i = inactive; ? = inconclusive; nt = no result shown. Sampled rows, rich in hits. Any-hit rate of the full collection: about 4.5%.

SMILES | CSC inhib | Gli-Sufu antag | Mdm2-MdmX inh | 697 NFkB inh | Jurkat NFkB inh | aSyn 5UTR inh
Cc1cc(C)nc(NC(=O)c2cc3ccccc3o2)n1 | i | i | i | i | i | i
CCCN(CC(=O)Nc1ccccc1C)C(=O)C1CC(=O)N(c2cccc(C)c2C)C1 (stereo not drawn) | i | i | i | i | i | i
CC(=O)Nn1cnc2c(c1=O)C1(CCCC1)Cc1ccccc1-2 | i | i | i | i | i | nt
N=C(N)c1ccc(OCCCCCOc2ccc(C(=N)N)cc2)cc1 | i | i | i | i | i | 67
CCOC(=O)C(=NCCCN1CCOCC1)NNc1cccc(C(F)(F)F)c1 | 86 | i | i | i | i | i
COc1ccc(-c2csc(NC(=O)c3ccccc3F)n2)cc1 | i | i | i | i | i | i
COc1ccccc1N1CCN(c2ccc(-c3ccccc3)nn2)CC1 | i | i | i | i | i | 79
CCCc1ccc(O)c(N=Cc2cc(Br)cc(OCC)c2O)c1 | 91.0 | i | i | i | i | i
COc1cc(/C=N/NC(=O)c2ccncc2)ccc1OC(=O)c1ccco1 | nt | i | i | i | i | i
Cc1cc(C)cc(NC(=S)N2CCC(NC(=O)c3ccco3)CC2)c1 | i | i | i | i | i | i
CCNC(=O)CCn1nc(-c2ccc(Cl)cc2)c2ccccc2c1=O | nt | i | i | i | i | i
Cc1ccc(C(=O)C(C)OC(=O)Cn2[nH]c(=O)c3ccccc3c2=O)cc1C (stereo not drawn) | nt | i | i | i | i | i
COc1ccc(/C=C/C(=O)NC(=S)NNC(=O)c2cccnc2)cc1 | i | i | i | i | i | i
COc1ccc(C2/C=C\CN(C(=O)Nc3ccc(C(F)(F)F)cc3)CC(=O)N2Cc2ccc(F)cc2)cc1 (stereo not drawn) | i | i | i | i | i | 71.4
Cc1ccc(-c2cc(-c3ccccc3)nc(NN)n2)cc1 | 83 | i | i | i | i | i
COc1cccc(Cn2c(NCc3cccnc3)nc3c2c(=O)n(C)c(=O)n3C)c1 | i | i | i | i | i | 71.3
COc1cccc(NC(=O)CSc2ccc(-c3sc(C)nc3C)nn2)c1 | i | i | i | i | i | i
CS(=O)(=O)c1ccc(Cl)c(NC(=O)c2cccc(-n3cnnn3)c2)c1 | i | i | i | i | i | i
COc1ccc(C2=NOC(Cn3nc(C(=O)NCc4cccc(C(F)(F)F)c4)cc3-c3ccccc3)C2)cc1 (stereo not drawn) | i | i | i | i | i | i
CCOC(=O)c1cccc(C2=CC(=O)C[C@H](c3ccc(Cl)cc3)C2)c1 | 77 | i | i | i | i | nt
CCCCCN=Cc1c(C)[nH]n(-c2nc3ccccc3s2)c1=O | i | i | i | i | i | 62.5
Cc1ccc[n+](CC(=O)Nc2cc(C(F)(F)F)ccc2Cl)c1 | i | i | i | i | i | i
C=C(CC[C@@H](O)C(C)(C)O)[C@H]1CC[C@]2(C)[C@@H]1CCC1[C@@]3(C)CCC(=O)C(C)(C)C3CC[C@]12C (stereo partly drawn) | 109 | i | i | i | i | nt
S=C1CCC(c2ccc(Br)cc2)=NN1c1ccccc1 | i | i | i | i | i | i
O=C(O)c1cccc(-n2sc3ccccc3c2=O)c1 | i | i | i | i | i | nt
SMILES | CSC inhib | Gli-Sufu antag | Mdm2-MdmX inh | 697 NFkB inh | Jurkat NFkB inh | aSyn 5UTR inh
O=[N+]([O-])c1ccc(CSc2nnc(Cc3ccccc3)o2)cc1 | i | i | i | i | i | i
O=c1c2c(nc3n1CCCCC3)-c1ccccc1CC21CCCC1 | 93.3 | i | i | i | i | i
CCCOc1ccc(C(=O)NNC(=S)NC(=O)CC)cc1 | i | i | i | i | i | 85.4
Cc1ccc2c(c1)sc(=NC(=O)c1cccs1)n2C | i | i | i | i | i | 85
Cc1cc(NC(=O)CSc2nc3cc(Cl)ccc3s2)no1 | i | i | i | i | i | i
COc1ccc2[nH]c(C(=O)Nc3ccc(C)c(F)c3)cc2c1 | i | i | i | i | i | i
COc1cc2ccccc2cc1C(=O)Nc1ccc(Cc2ccncc2)cc1 | 97.4 | i | i | i | i | i
O=C(Nc1ccc(O)c(-c2nc3ccccc3o2)c1)C1(c2ccc(Br)cc2)CCCC1 | 84.3 | i | i | i | i | i
c1ccc(-c2cn3nc(-c4ccccc4)sc3n2)cc1 | i | i | i | i | i | 101
CCOC(=O)c1sc(Nc2nc(C)cc(OC)n2)nc1C | i | i | i | i | i | i
CCC(=O)Nc1c(C(=O)Nc2ccc3c(c2)OCCO3)oc2ccccc12 | nt | i | i | i | i | i
O=[N+]([O-])c1ccc(CP(=O)(c2ccccc2)c2ccccc2)cc1 | 81 | i | i | i | i | i
O=c1c2cn[nH]c2nc(SCc2ccccc2F)n1-c1ccc(Br)cc1 | 105.1 | i | i | i | i | i
C#CCOCCOCCOCCNc1nc(N2CCN(C(=O)CCCCCCCCCCNC(=O)Cn3cc(CCCCCN)nn3)CC2)nc(N2CCN(C(=O)CCCCCCCCCCNC(=O)[C@H]([C@@H](C)CC)n3cc(CCCCN=C(N)N)nn3)CC2)n1 | 161 | i | i | i | i | nt
CCOC(=O)N1CCN(S(=O)(=O)c2ccc(C(=O)NNc3nc4ccc(Cl)cc4s3)cc2)CC1 | 104 | i | i | i | i | 67
CCCOc1ccc(CSCCNC(=S)Nc2ccccc2)cc1 | 77 | i | i | i | i | i
Cc1ccc(OCC(=O)Oc2ccc(C)c(C)c2)cc1 | i | i | i | i | i | i
CC(C)=CCOc1ccc([C@@H]2COc3c(ccc4c3C=CC(C)(C)O4)C2)c(O)c1 | 101.7 | i | i | i | i | i
c1ccc(-c2c3ccccc3nc3[nH]c4ccccc4c23)cc1 | 78.6 | i | i | i | i | i
O=C(NC(=S)NNC(=O)c1cnccn1)c1ccc(F)cc1 | i | i | i | i | i | 70.3
CC(=O)Nc1ccc(OCC(O)Cn2nc(C)c(Br)c2C)cc1 (stereo not drawn) | i | i | i | i | i | i
CCOc1ncccc1C(=O)Nc1c(C)n(C)n(-c2ccccc2)c1=O | i | i | i | i | i | i
CCOc1ccc([C@@H]2CC=C(C(=O)O)CN2S(=O)(=O)c2ccc(C)cc2)cc1 | i | i | i | i | i | nt
CCC(C)(C)c1ccc(OCCCC[n+]2cccc(C)c2)c(C(C)(C)CC)c1 | nt | 87 | nt | nt | nt | i
Cc1nn(-c2ccccc2)c2nc(N)c(C#N)c(-c3ccc(C(C)(C)C)cc3)c12 | 93.6 | i | i | i | i | i
SMILES | CSC inhib | Gli-Sufu antag | Mdm2-MdmX inh | 697 NFkB inh | Jurkat NFkB inh | aSyn 5UTR inh
Nc1nc(NC2CCCCC2)nc(NCCO)c1[N+](=O)[O-] | i | nt | i | i | i | i
O=C(Nc1cnn(C23CC4CC(CC(C4)C2)C3)c1)c1cc(-c2ccccc2)on1 | 81 | i | i | i | i | i
CCCCC(CC)CN1C(=O)/C(=C/c2ccncc2)SC1=S (stereo not drawn) | 106.6 | i | i | i | i | i
CN(C)Cc1c(C(=O)N/N=C/c2cccc(OCc3c(F)cccc3Cl)c2)nnn1-c1nonc1N | i | 67.3 | i | i | i | i
Cc1cc(NCCCn2ccnc2)n2nc(C)c(-c3ccc(Cl)cc3)c2n1 | 124.7 | i | i | i | i | ?
COc1ccccc1C(CNC(=O)c1ccc(S(=O)(=O)N2CCCCC2)cc1)N(C)C (stereo not drawn) | i | i | i | i | i | nt
